In PubChem BioAssay (NCI) one finds growth data, which are given here for nine molecules.

About 83,000 compounds went through this panel and 20% of them were active in at least one assay; those are over-represented in the sample as a whole.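 Assay: single dose, 48 h. Readout: percent growth (0 = no net growth; negative = cell death). Active: <10.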 Values without a mark were called inactive. Active and inactive are the calls of the source.

What all share (experiment): NCI-60 one-dose screen, 48 h (100 = growth as untreated, 0 = no growth, -100 = all killed)
Common to all, as to settings: 10 µM unless noted

Experiment [1] relates to SR leukemia.
Experiment [2] relates to RPMI-8226 leukemia.
Experiment [3] relates to OVCAR-8 ovarian.
Experiment [4] relates to OVCAR-5 ovarian.
The subject of experiment [5] is OVCAR-4 ovarian.
For experiment [6], the system named is SK-OV-3 ovarian.
In experiment [7] the test system is IGROV1 ovarian.
The subject of experiment [8] is OVCAR-3 ovarian.
Experiment [9] concerns HS 578T breast.
Experiment [10] has as its system NCI/ADR-RES ovarian.
The test system of experiment [11] is T-47D breast.
The subject of experiment [12] is BT-549 breast.
The test system of experiment [13] is MDA-MB-435 melanoma.
Experiment [14] has as its system SW-620 colon.
Experiment [15] has as its system MCF7 breast.
Experiment [16] concerns HCT-116 colon.
Experiment [17] relates to HCC-2998 colon.
For experiment [18], the system named is KM12 colon.

With `Nc1nc2c(c3cnccc13)C(c1cccc(Cl)c1)Cc1cnccc1-2` (configuration not stated), the growth is 19.5% in experiment [1]; 8.24% (active) in experiment [2]; 29.3% in experiment [3]; 40.4% in experiment [4]; 32.1% in experiment [5]; 32% in experiment [6]. Moreover, the growth was 35.9% in experiment [7]; 10.1% in [8]; 38.9% in experiment [9]; 6.79% (active) in [10]; 47.9% in experiment [11]; -12% (active) in [12]. The growth was -22.9% (active) in experiment [13]; 24.2% in [14]; 11.1% in experiment [15]; 6.83% (active) in experiment [16]; 41.7% in [17]; 13.7% in [18].
Take `COc1ccc(OC)c(Cn2cc3c(c2)-c2oncc2CC3)c1`: the growth in experiment [1] is 22.7%; in experiment [2], 42.5%; in experiment [3] it was 55.5%; in experiment [4], 58.1%; in experiment [5], 69.1%; in [6] it was 11.6%. The growth was 31.2% in experiment [7]; -4.75% (active) in experiment [8]; 19.2% in [9]; 1.37% (active) in experiment [10]; 36.1% in experiment [11]; 33.3% in experiment [12]. The growth in experiment [13] was -40.1% (active); in [14], 22.4%; in experiment [15], 8.44% (active); in experiment [16], 16.8%; in experiment [17], 66.6%; in experiment [18], 28.9%.
In the case of `O=C(O)c1occ(Cl)c1Cl`, the growth in experiment [1] was 92.7%; in experiment [2], 100%; in experiment [3] it was 107%; in experiment [4], 96.5%; in experiment [5] it was 115%; in experiment [6], 109%. Further, the growth in experiment [7] was 120%; in [8] it was 118%; in experiment [9], 115%; in experiment [10] it was 111%; in [11] it was 103%; in experiment [12], 130%. Besides, the growth in experiment [13] was 98.5%; in [14], 104%; in experiment [15] it was 111%; in experiment [16] it was 116%; in experiment [17] it was 104%; in experiment [18], 110%.
Take `COc1cc2ncnc(-n3ncc4cc(NC(=O)Nc5ccccc5)ccc43)c2cc1OC`: the growth in [1] was 26.6%; in experiment [2], 15.6%; in experiment [3], 50.1%; in experiment [4], 24.7%; in experiment [5], 7.2% (active); in experiment [6], 3.75% (active). For the same molecule, the growth in [7] was 5.95% (active); in [8] it was 36.1%; in experiment [9], -18.9% (active); in [10], 39.2%; in experiment [11], -7.28% (active); in experiment [12] it was 24.9%. For the same molecule, the growth in experiment [13] is 31.6%; in experiment [14], 49.5%; in experiment [15], -20.3% (active); in experiment [16], 6.38% (active); in experiment [17], 34.1%; in experiment [18] it was 4.62% (active).
As to `CCC1(CC)C(OC)NC(Br)=C(C#N)C1(C#N)C(N)=O` (configuration not stated), the growth was 57.5% in [1]; 132% in experiment [2]; 106% in experiment [3]; 249% in [4]; 110% in experiment [5]; 114% in experiment [6]. For the same molecule, the growth is -8.89% (active) in [7]; 119% in experiment [8]; 96.5% in experiment [9]; 124% in experiment [10]; 113% in experiment [11]; 104% in [12]. Moreover, the growth in [13] is 107%; in [14], 101%; in [15], 110%; in experiment [16] it was 110%; in [17], 121%; in [18] it was 103%.
For `CCCNC(=O)Oc1ccc(/C(=C(/CC)Cc2ccccc2)c2ccc(OCCN(CC)CC)cc2)cc1`, the growth is -28.6% (active) in experiment [1]; 41.6% in [2]; 80.3% in experiment [3]; 95.5% in experiment [4]; 85.8% in experiment [5]; 88.4% in experiment [6]. Also, the growth in experiment [7] was 85.9%; in experiment [8] it was 79.5%; in experiment [9], 59%; in experiment [10], 75.3%; in experiment [11] it was 34.1%; in experiment [12], 97.4%. In addition, the growth was 87.8% in [13]; 70.9% in experiment [14]; 26.3% in experiment [15]; 49.1% in experiment [16]; 50% in [17]; 69.2% in [18].
With `COC1(OC)N=C(N)C2(C#N)C3(C(=O)Nc4ccccc43)C12C#N` (configuration not stated), the growth in experiment [1] is 6.82% (active); in experiment [2], 49.7%; in [3], 94.2%; in experiment [4], 65.1%; in experiment [5], 60%; in experiment [6] it was 77.4%. In addition, the growth in [7] was 63.5%; in [8] it was 84%; in experiment [9], 67.2%; in experiment [10] it was 100%; in [11] it was 95.8%; in experiment [12], 62.5%. Besides, the growth was 91.7% in [13]; 94.9% in experiment [14]; 86.7% in experiment [15]; 81.6% in experiment [16]; 103% in experiment [17]; 101% in experiment [18].
Turning to `CCCC(C)c1cc(Cc2cc(Cl)cc(Cl)c2O)c(O)c(Cc2cc(Cl)cc(Cl)c2O)c1` (configuration not stated), the growth in [1] is 5.98% (active); in experiment [2], -2.65% (active); in [3], 15%; in [4], 33.8%; in experiment [5] it was 22%; in [6], 14.6%. For the same molecule, the growth in experiment [7] was 28.1%; in experiment [8] it was 16.2%; in experiment [9] it was 1.09% (active); in experiment [10] it was 2.52% (active); in [11], 6.27% (active); in [12] it was -14.9% (active). Further, the growth in experiment [13] is 7.24% (active); in [14] it was 12.9%; in experiment [15], 4.88% (active); in [16] it was 4.58% (active); in experiment [17] it was 8.08% (active); in experiment [18], 9.12% (active).
In the case of `Cc1nc2ccccc2c(=O)n1-c1cccc(OCc2cn(-c3cccc(O)c3)nn2)c1`, the growth in [1] is 86.3%; in experiment [2], 71.5%; in [3] it was 88.6%; in [4] it was 111%; in experiment [5] it was 89.6%; in experiment [6], 103%. Further, the growth in experiment [7] was 99.2%; in [8], 91.5%; in experiment [9], 87.4%; in experiment [10], 98%; in experiment [11], 68.4%; in experiment [12], 99.8%. The growth in [13] was 108%; in experiment [14], 104%; in [15], 94.3%; in experiment [16], 95.2%; in experiment [17], 103%; in experiment [18] it was 95.2%.
